This is an account of results in PubChem BioAssay.

What is called inhibition is the relative decrease from the control value, in per cent.

Several values for one entry are separate records, joined by “and”; a condition that tells them apart may be missing. Equal values may be shown once. Some structures have more than one record in an assay (separate samples or runs), and their calls can disagree. Activity calls are given as the source filed them.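 How the source made its calls, unless noted: active means thallium flux through the channel raised or lowered by more than 3 SD from vehicle-only wells, actives on both sides; inactive means the rest.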

A short description of assay [1]: stimulators of nuclear beta-catenin in C2C12, primary screen, imaging, WNT3A-conditioned medium, mouse C2C12, NPC library (AID 1117326; in the data active means nuclear beta-catenin stimulation mostly above about 4.2%, no sharp cut-off; inactive means mostly below about 10%). The conditions noted are these: stronger effect = higher value.
A short description of assay [2]: stimulators of insulin release from INS-1E, primary screen, cell-based, 5 mM glucose, NPC library (AID 1117329;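 active means compound raises insulin release from rat beta cells at 5 mM glucose, no numeric limit stated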). To be noted: rat INS-1E insulin secretion, at 10 µM, stronger effect = higher value.
Assay [3] is described as follows: growth inhibition of GSK3B-pretreated HCT116 cells – cell-based, CellTiter-Glo, 0.2 to 20 µM (AID 1117336;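 active means compounds lowering colon cancer cell viability after pretreatment blocking the GSK3B kinase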). To be noted: HCT116 viability after GSK3B inhibitor, at 20 µM, stronger effect = higher value.
Assay [4] can be described thus: inhibition of endothelial tube formation, primary screen, imaging, VEGF stimulated, CD31 staining, tube area, NPC library (AID 1117340;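 active means compound that reduces growth-factor-driven endothelial tube area in a mixed cell culture, no cutoff stated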). To be noted: VEGF-stimulated ADSC/ECFC co-culture, at 10 µM, stronger effect = higher value.
The nature of assay [5]: glucagon-like peptide 1 release enhancers, primary assay, NCI-H716 cell line, NPC library (AID 1117341;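 active means compound raises GLP1 secretion from the human gut endocrine cells, with no numeric limit stated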). The conditions noted are these: NCI-H716 cells, at 10 µM, stronger effect = higher value.
Assay [6] can be described thus: HCT116 colon cancer cell growth inhibition, primary screen, CellTiter-Glo luminescence, NPC library (AID 1117342;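 active means compounds that lower survival of HCT116 colon cancer cells in the luminescence readout, no numeric limit stated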). To be noted: at 20 µM (top of the series). In general terms: ATP-based viability assays read luminescence as a measure of living cells.
A short description of assay [7]: CellTiter-Glo luminescent readout of SW480 viability loss, NPC library primary (AID 1117343;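 active means compounds that lower viability of the colon cancer cells in the luminescence readout, with no numeric limit stated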). To be noted: CellTiter-Glo luminescence; at 20 µM (top of the series).
The nature of assay [8]: decreased DLD-1 cellular survival, CellTiter-Glo luminescent readout, NPC compound collection, primary HTS (AID 1117346;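 active means compounds that lower survival of DLD-1 colon cancer cells in the luminescence readout, no cutoff given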). The conditions noted are these: DLD-1 viability, CellTiter-Glo luminescence; at 20 µM (top of the series).
Assay [9] addresses 6-phosphogluconate dehydrogenase, decarboxylating (Homo sapiens) (UniProt P52209). Kind of assay: 6PGD enzyme inhibitors, primary screen, biochemical, human, recombinant enzyme, NADPH absorbance (AID 1159550;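 active means at least 20% inhibition of 6-phosphogluconate dehydrogenase activity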). To be noted: recombinant 6PGD, NADPH absorbance 341 nm; at 10 µM; stronger effect = higher value.
Assay [10] in a line: differential killing of epithelial or mesenchymal cells, primary screen, imaging, PC-3E GFP, TEM4-18 mCherry, co-culture (AID 1345086;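 active means compounds killing one labelled cell type while sparing the other, by normalised counts and ratio limits, not self-fluorescent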;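 further: cells exposed to compound for 72 h before imaging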;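 on red/green cell ratio (normalised): normalised mesenchymal count divided by normalised epithelial count so high means epithelial killing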). To be noted: imaging cell counts, at 1 µM.
Assay [11] in a line: survival rescue of mitochondrial mutant cells in low glucose, primary screen, MELAS cybrids, Rieske KO mouse fibroblasts, CellTiter-Glo (AID 1508586;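 active means mean z-score across replicates of 1.96 or higher in either the MELAS or the Rieske mutant cell line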;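 further: z relative to plate mean and SD of compound and empty wells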).
Assay [12] has as its target NAD(+) hydrolase SARM1 (Homo sapiens) (UniProt Q6SZW1). Nature of the assay: SARM1 TIR NADase inhibitors, cell lysate, NAD-Glo luminescence (AID 1508614;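 active means compound whose remaining NAD level is above about 45 nM, limit read from the data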). To be noted: SAM-TIR HEK293T lysate NADase, at 1 µM, stronger effect = higher value.
Assay [13] deals with Mitogen-activated protein kinase 7 (Homo sapiens) (UniProt Q13164). Nature of the assay: ERK5 transactivation activators in reporter cells, primary screen, cell-based, HTS (AID 1508626;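 active means luciferase signal above three times the same-plate solvent-only control wells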;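 further: luciferase driven by Gal4-ERK5 fusion binding five Gal4 sites before minimal TATA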). The conditions noted are these: HeLa Gal4-ERK5 transactivation, 18 h, at 5 µM, stronger effect = higher value.
Mitogen-activated protein kinase 7 (Homo sapiens), sequence (Q13164 whole entry, looked up, the tested form may be a part): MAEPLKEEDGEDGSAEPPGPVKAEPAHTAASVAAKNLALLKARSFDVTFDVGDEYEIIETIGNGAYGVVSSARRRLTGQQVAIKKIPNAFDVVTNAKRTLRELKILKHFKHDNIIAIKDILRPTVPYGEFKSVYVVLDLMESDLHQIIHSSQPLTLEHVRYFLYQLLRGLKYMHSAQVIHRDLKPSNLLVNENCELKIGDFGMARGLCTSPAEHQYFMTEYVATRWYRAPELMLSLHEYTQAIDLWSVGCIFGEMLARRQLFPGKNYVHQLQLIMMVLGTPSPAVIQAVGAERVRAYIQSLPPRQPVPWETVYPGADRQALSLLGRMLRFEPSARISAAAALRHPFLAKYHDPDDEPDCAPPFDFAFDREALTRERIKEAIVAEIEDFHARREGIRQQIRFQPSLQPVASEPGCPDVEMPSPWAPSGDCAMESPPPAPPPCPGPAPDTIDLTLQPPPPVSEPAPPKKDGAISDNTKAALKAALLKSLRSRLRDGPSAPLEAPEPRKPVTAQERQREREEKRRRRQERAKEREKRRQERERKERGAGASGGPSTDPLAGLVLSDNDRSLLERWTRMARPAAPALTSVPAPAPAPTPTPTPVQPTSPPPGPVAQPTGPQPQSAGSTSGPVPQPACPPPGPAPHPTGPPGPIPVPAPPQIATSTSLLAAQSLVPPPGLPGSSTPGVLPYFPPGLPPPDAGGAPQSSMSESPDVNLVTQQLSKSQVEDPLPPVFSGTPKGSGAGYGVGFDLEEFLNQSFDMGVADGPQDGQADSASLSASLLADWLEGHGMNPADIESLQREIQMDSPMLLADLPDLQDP
Assay [14] deals with F380Y. Nature of the assay: modulators of BK channel variants, profiling panel, selectivity assay, cell-based, U2OS BacMam, thallium flux, beta subunits (AID 1259406).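 Further: initial slope of Thallos dye fluorescence rise after thallium is added; log ratio against the mean of 0.3% DMSO vehicle wells on the same plate.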 The conditions noted are these: at 30 µM.
In assay [15] the test system is F380Y/beta2Delta. The description is as above. The conditions noted are these: at 30 µM.
For assay [16], the target named is Calcium-activated potassium channel subunit alpha-1 (Homo sapiens) + Leucine-rich repeat-containing protein 26 (Homo sapiens) (UniProt Q12791+Q2I0M4). Described as above. The conditions noted are these: F380Y/Slo1WT/gamma1, at 30 µM.
Calcium-activated potassium channel subunit alpha-1 (Homo sapiens) + Leucine-rich repeat-containing protein 26 (Homo sapiens), sequence (Q2I0M4 whole entry, looked up, one chain of several): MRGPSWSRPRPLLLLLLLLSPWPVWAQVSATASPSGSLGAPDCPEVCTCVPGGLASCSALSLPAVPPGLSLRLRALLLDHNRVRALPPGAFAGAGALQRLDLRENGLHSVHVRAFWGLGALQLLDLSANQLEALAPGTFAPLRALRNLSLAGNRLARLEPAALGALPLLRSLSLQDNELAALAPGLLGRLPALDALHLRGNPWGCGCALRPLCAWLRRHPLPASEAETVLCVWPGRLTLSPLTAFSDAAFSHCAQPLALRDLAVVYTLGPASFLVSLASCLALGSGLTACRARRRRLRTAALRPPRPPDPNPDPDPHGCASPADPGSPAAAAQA
In assay [17] the test system is R275C. The description is as above. The conditions noted are these: at 30 µM.
Assay [18] concerns R275C/beta1. The assay is described as above. The conditions noted are these: at 30 µM.
The subject of assay [19] is R275C/beta2Delta. The assay is described as above. To be noted: at 30 µM.
Assay [20] is described as follows: sensitizers of A549 cells to miR-34 induction, primary screen, imaging, A549 dox-inducible miR-34, nuclei and caspase counts (AID 1347080;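 active means compounds whose cell count with miR-34 switched on is under 0.7 times the count with it off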). The conditions noted are these: A549 miR-34 inducible, Hoechst nuclei count, 48 h.
Where [21] appears, read: MELAS cybrid survival, CellTiter-Glo 48 h, stronger effect = higher value.
Where [22] appears, read: Rieske KO mouse fibroblast survival, CellTiter-Glo 72 h.

6-phosphogluconate dehydrogenase, decarboxylating (Homo sapiens), sequence (P52209 whole entry, looked up): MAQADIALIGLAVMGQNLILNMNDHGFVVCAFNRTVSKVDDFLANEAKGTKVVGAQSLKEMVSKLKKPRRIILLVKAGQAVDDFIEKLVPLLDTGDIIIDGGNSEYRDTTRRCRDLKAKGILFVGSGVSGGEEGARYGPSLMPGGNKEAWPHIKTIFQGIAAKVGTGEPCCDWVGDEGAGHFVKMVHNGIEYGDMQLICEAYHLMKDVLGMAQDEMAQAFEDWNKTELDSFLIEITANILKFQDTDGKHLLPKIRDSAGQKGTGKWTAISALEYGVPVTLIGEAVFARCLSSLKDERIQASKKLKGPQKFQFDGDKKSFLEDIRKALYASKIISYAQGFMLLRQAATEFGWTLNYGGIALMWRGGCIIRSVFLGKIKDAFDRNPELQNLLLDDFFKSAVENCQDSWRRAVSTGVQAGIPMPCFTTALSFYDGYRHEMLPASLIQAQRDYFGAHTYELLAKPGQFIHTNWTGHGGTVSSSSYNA
NAD(+) hydrolase SARM1 (Homo sapiens), sequence (Q6SZW1 whole entry, looked up, the tested form may be a part): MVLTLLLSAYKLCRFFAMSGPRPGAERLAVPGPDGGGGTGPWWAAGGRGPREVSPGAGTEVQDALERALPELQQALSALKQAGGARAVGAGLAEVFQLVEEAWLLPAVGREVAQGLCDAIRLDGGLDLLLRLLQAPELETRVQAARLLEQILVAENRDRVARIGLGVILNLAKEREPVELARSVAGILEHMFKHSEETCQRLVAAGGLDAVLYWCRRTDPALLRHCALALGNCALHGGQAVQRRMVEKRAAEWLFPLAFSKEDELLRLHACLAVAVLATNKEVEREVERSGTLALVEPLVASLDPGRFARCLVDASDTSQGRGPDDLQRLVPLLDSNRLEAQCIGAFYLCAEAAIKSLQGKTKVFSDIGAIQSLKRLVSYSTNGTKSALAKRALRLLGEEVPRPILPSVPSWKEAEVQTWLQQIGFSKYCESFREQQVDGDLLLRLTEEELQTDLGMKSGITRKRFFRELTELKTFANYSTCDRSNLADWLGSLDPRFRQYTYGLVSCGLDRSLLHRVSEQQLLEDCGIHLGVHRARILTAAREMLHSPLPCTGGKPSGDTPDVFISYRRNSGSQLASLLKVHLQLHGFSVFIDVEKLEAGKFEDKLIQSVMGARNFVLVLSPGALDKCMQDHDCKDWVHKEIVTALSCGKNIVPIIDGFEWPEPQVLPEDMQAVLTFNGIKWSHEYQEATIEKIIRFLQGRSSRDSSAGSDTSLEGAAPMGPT

In the case of `CCCSc1ccc2nc(NC(=O)OC)[nH]c2c1`, the nuclear beta-catenin stimulation was 49% (active) in assay [1] (at 10 µM) and 24.2% in [1] (stimulation, at 2 µM). Also, in [2], the insulin secretion stimulation is -1% (inactive). Moreover, the viability decrease in [3] was 87.3% (active). Moreover, the tube area decrease in [4] was 102% (active). In addition, in [5], the GLP1 secretion stimulation was 0.9% (inactive). Further, in assay [6], the inhibition of viability is 76% (active). In addition, the viability decrease (inhibition) in [7] is 86.6% (active); in assay [8], 56.7% (active). Further, the inhibition in assay [9] was -6.38% (inactive). Moreover, the red/green cell ratio (normalised) in [10] (actives lie on both sides, counts scaled to control wells, 1 = unselective) was 0.93 (inactive). For the same molecule, the figures for the normalised cell number in assay [10] (measured here: epithelial PC-3E GFP cell survival) and in assay [10] (measured here: mesenchymal TEM4-18 mCherry cell survival) were 0.26 and 0.24, respectively. Further, the z-score was 2.78 (active) and -2.05 (inactive) in assay [11] (setting [21]); 0.0317 and -0.672 and 1.64 in assay [11] (setting [22]). In addition, the remaining NAD in assay [12] was 10 nM (inactive). The luciferase signal in assay [13] was 368 AU (active). In addition, the log fold change Tl+ flux in [14] is -0.0721 (inactive); in [15] it was 0.0117 (inactive); in assay [16], -0.0345 (inactive); in [17], 0.0372 (inactive); in assay [18] it was 0.0301 (inactive); in assay [19], 0.0234 (inactive).

On to `Cc1cccc(Nc2ccncc2S(=O)(=O)NC(=O)NC(C)C)c1`, for which the nuclear beta-catenin stimulation was -1.1% (inactive) in assay [1] (at 10 µM) and -0.1% in assay [1] (stimulation, at 2 µM). The insulin secretion stimulation in assay [2] is 5% (inactive). In addition, the viability decrease in assay [3] is -8.2% (inactive). Also, in [4], the tube area decrease was -9.9% (inactive). Further, the GLP1 secretion stimulation in [5] was -2% (inactive). For the same molecule, the inhibition of viability in [6] is -1.7% (inactive). Moreover, the viability decrease (inhibition) in [7] was -0.7% (inactive); in [8], -9.6% (inactive). Further, the inhibition in assay [9] was -8.28% (inactive). In addition, the fold change in assay [20] (stronger effect = lower value, cell number ratio, induced over uninduced) was 0.955 (inactive) and 0.95 (inactive); in assay [20] (measured here: relative caspase fold change +Dox/-Dox) it was 0.599 and 1.15. The cell count was 8770 and 10100 in [20] (measured here: total cells with miR-34 induction, stronger effect = lower value); 9180 and 10600 in [20] (measured here: total cells without miR-34 induction). The z-score in [11] (setting [21]) was -0.921 (inactive); in assay [11] (setting [22]), -0.333. Moreover, in assay [12], the remaining NAD is 10 nM (inactive). The log fold change Tl+ flux in [14] was 0.0355 (inactive); in [15], -0.0041 (inactive); in assay [16], -0.0447 (inactive); in assay [17], -0.147 (active); in assay [18], 0.0246 (inactive); in assay [19], 0.0124 (inactive).

As for `C[C@@H]1O[C@@H](OC[C@H]2O[C@@H](Oc3c(-c4ccc(O)c(O)c4)oc4cc(O)cc(O)c4c3=O)[C@H](O)[C@@H](O)[C@@H]2O)[C@H](O)[C@H](O)[C@H]1O`, the nuclear beta-catenin stimulation in assay [1] (at 10 µM) was 0% (inactive); in assay [1] (stimulation, at 2 µM), 1.9%. The insulin secretion stimulation in assay [2] was 0.6% (inactive). Also, the viability decrease in assay [3] is 56% (active). Also, the tube area decrease in assay [4] was 4.5% (inactive). Also, in assay [5], the GLP1 secretion stimulation is -1.2% (inactive). The inhibition of viability in assay [6] is 70.9% (active). In addition, the viability decrease (inhibition) in assay [7] is 59.4% (active); in assay [8] it was 44.7% (inactive). For the same molecule, in [9], the inhibition was 4.58% (inactive). Also, in [12], the remaining NAD is 10 nM (inactive). Besides, the log fold change Tl+ flux in assay [14] is -0.0319 (inactive); in assay [15], 0.0273 (inactive); in assay [16] it was -0.026 (inactive); in [17], 0.0426 (inactive); in [18], -0.0081 (inactive); in assay [19], 0.00535 (inactive).
